Test results from PubChem BioAssay (EPA / NIEHS).
Results filed as inconclusive are left out. Active and inactive are the calls of the source. How the source made its calls, unless noted: active means hit-call score of the fitted dose curve at least 0.9, where 1 is the maximum; inactive means score below 0.9.

Tests used:
[1] = target: human Vitamin D Receptor (VDR), VDR (gene 7421) (UniProt P11473); assay: ATG_VDR_TRANS: Attagene TRANS-FACTORIAL HepG2 Assay for human Vitamin D Receptor (VDR) (AID 2283022; active means hit-call score of the fitted dose curve at least 0.9, where 1 is the maximum)
Outline: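 Steps: transfect HepG2 with GAL4-UAS-driven reporter constructs; dose compounds 24 h; isolate RNA, reverse-transcribe, PCR-amplify with 6-FAM-labelled primer extension and HpaI digestion; quantify fragments by capillary electrophoresis relative to DMSO.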

[2] = BSK_3C_SRB: Viability Assessment in the BioMAP Diversity Plus: 3C Assay (AID 2283023); settings: primary human endothelial cells (HUVEC);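 further: fitted both ways against DMSO so a hit may be signal rise or drop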
Outline: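 Absorbance at 560 nm of sulforhodamine B-stained (0.1%) total protein served as a cytotoxicity readout in human umbilical vein endothelial cells, 24 h after chemical treatment. Signal was fitted bidirectionally relative to DMSO.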

[3] = read-out: Matrix Metallopeptidase 1 (MMP1), MMP1 (gene 4312); assay: BSK_BE3C_MMP1: BioMAP Diversity Plus: BE3C Assay for Matrix Metallopeptidase 1 (MMP1) Biomarker Activity (AID 2283024); settings: primary human bronchial epithelial cells; actives raise or lower the signal
Outline: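 MMP1 signal, measured by ELISA after a 24 h chemical exposure of human primary bronchial epithelial cells, is analysed with bidirectional fitting using DMSO as negative control.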

[4] = BSK_3C_Vis: BioMAP Diversity Plus: 3C Assay for Morphology Visualization (AID 2283025); settings: primary human endothelial cells (HUVEC);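 further: fitted both ways so gain or loss versus DMSO counts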
Outline: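 Morphology read by light microscopy serves as a background control for the multiplexed 3C assay in human umbilical vein endothelial cells, taken 24 h after dosing, with DMSO as the negative control and bidirectional curve fitting.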

[5] = read-out: Pselectin, SELP (gene 6403); assay: BSK_4H_Pselectin: BioMAP Diversity Plus: 4H Assay for Pselectin Biomarker Activity (AID 2283026); settings: primary human endothelial cells (HUVEC); actives raise or lower the signal
Outline: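 Endothelial primary cells (human umbilical vein) are dosed, incubated 24 h, and assayed for surface P-selectin by ELISA; responses in either direction are fitted relative to the DMSO negative control.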

[6] = BSK_4H_SRB: Viability Assessment in the BioMAP Diversity Plus: 4H Assay (AID 2283027); settings: primary human endothelial cells (HUVEC);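 further: cells exposed to compound for 24 h before staining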
Outline: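 Cytotoxicity read-out in primary human endothelial cells: after 24 h compound exposure, cells were TCA-fixed (10%), stained with 0.1% SRB and absorbance taken at 560 nm. Values fitted in both directions relative to DMSO.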

[7] = BSK_BE3C_SRB: Viability Assessment in the BioMAP Diversity Plus: BE3C Assay (AID 2283028); settings: primary human bronchial epithelial cells
Outline: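 Cells (human bronchial epithelial, primary) are treated with chemicals, and after 24 h the parallel cultures are fixed in 10% TCA. These are then stained with 0.1% SRB and read at 560 nm. Gain or loss of signal is fitted relative to DMSO.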

[8] = read-out: Thrombomodulin, THBD (gene 7056); assay: BSK_3C_Thrombomodulin: BioMAP Diversity Plus: 3C Assay for Thrombomodulin Biomarker Activity (AID 2283029); settings: primary human endothelial cells (HUVEC); actives raise or lower the signal
Outline: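 Endothelial cells from umbilical vein are dosed with test chemical and incubated 24 h. Thrombomodulin is then quantified by ELISA, with DMSO serving as negative control and activity baseline.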

[9] = read-out: Urokinase-type plasminogen activator receptor (uPAR), PLAUR (gene 5329); assay: BSK_4H_uPAR: BioMAP Diversity Plus: 4H Assay for Urokinase-type plasminogen activator receptor (uPAR) Biomarker Activity (AID 2283030); settings: primary human endothelial cells (HUVEC); actives raise or lower the signal
Outline: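 Cell-surface uPAR ELISA signal, measured 24 h after dosing human umbilical vein endothelial cells, was analyzed with bidirectional fitting relative to DMSO. Parallel SRB staining of total protein tracked overt cytotoxicity.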

[10] = read-out: Vascular endothelial growth factor receptor 2 (Homo sapiens) (UniProt P35968); assay: BSK_4H_VEGFRII: BioMAP Diversity Plus: 4H Assay for Vascular endothelial growth factor receptor 2 (VEGFR2) Biomarker Activity (AID 2283031); settings: primary human endothelial cells (HUVEC); actives raise or lower the signal
Outline: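 ELISA read-out of VEGFRII in primary human umbilical vein endothelium, taken 24 h after chemical treatment. Responses are expressed relative to DMSO, with bidirectional fitting.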

[11] = read-out: Human Leukocyte Antigen - DR isotype (HLADR), HLA-DRA (gene 3122); assay: BSK_BE3C_HLADR: BioMAP Diversity Plus: BE3C Assay for Human Leukocyte Antigen - DR isotype (HLADR) Biomarker Activity (AID 2283032); settings: primary human bronchial epithelial cells; actives raise or lower the signal
Outline: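 Chemicals are dosed onto BE3C bronchial epithelial cultures of human origin and left 24 h. HLA-DR is then measured by ELISA, and the endpoint is fitted in both directions using DMSO as the activity baseline.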

[12] = read-out: Vascular cell adhesion molecule 1 (VCAM1), VCAM1 (gene 7412); assay: BSK_4H_VCAM1: BioMAP Diversity Plus: 4H Assay for Vascular cell adhesion molecule 1 (VCAM1) Biomarker Activity (AID 2283033); settings: primary human endothelial cells (HUVEC); actives raise or lower the signal;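 further: cell-surface VCAM-1 protein measured by ELISA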
Outline: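 Chemicals are added to primary human umbilical vein endothelial cells. After 24 h, VCAM-1 levels are measured by ELISA. Values come from bidirectional fitting referenced to DMSO.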

[13] = read-out: Interferon-gamma inducible Protein 10 (IP10), CXCL10 (gene 3627); assay: BSK_BE3C_IP10: BioMAP Diversity Plus: BE3C Assay for Interferon-gamma inducible Protein 10 (IP10) Biomarker Activity (AID 2283034); settings: primary human bronchial epithelial cells; actives raise or lower the signal
Outline: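 IP-10 quantified by ELISA serves as the endpoint. Cells: primary human bronchial epithelium, read 24 h after compound addition. Activity is derived by bidirectional fitting with DMSO as negative control.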

[14] = read-out: Monokine induced gamma interferon (MIG), CXCL9 (gene 4283); assay: BSK_BE3C_MIG: BioMAP Diversity Plus: BE3C Assay for Monokine induced gamma interferon (MIG) Biomarker Activity (AID 2283035); settings: primary human bronchial epithelial cells; actives raise or lower the signal;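 further: MIG protein measured by ELISA in BE3C cultures after 24 h of dosing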
Outline: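 ELISA quantified MIG after 24 h exposure of primary bronchial epithelial cultures, analysed in both directions relative to DMSO. Cytotoxicity tracked in parallel cultures by sulforhodamine B staining.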

[15] = read-out: Transforming growth factor beta 1 (TGFb1), TGFB1 (gene 7040); assay: BSK_BE3C_TGFb1: BioMAP Diversity Plus: BE3C Assay for Transforming growth factor beta 1 (TGFb1) Biomarker Activity (AID 2283036;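 further: TGF-b1 protein level measured by ELISA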); settings: primary human bronchial epithelial cells; actives raise or lower the signal
Outline: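 Bronchial epithelial primary cells are treated with test chemical, then TGF-b1 is quantified by ELISA after 24 hours. Values derive from bidirectional fitting against DMSO, with cytotoxicity checked by SRB staining in parallel cultures.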

[16] = read-out: Plasminogen activator inhibitor-1 (PAI1), SERPINE1 (gene 5054); assay: BSK_BE3C_PAI1: BioMAP Diversity Plus: BE3C Assay for Plasminogen activator inhibitor-1 (PAI1) Biomarker Activity (AID 2283037); settings: primary human bronchial epithelial cells; actives raise or lower the signal
Outline: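 Values derive from bidirectional fitting against DMSO baseline of PAI-1 levels, measured by ELISA in human bronchial epithelial cells 24 h after compound addition.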

[17] = read-out: urokinase plasminogen activator (uPA), PLAU (gene 5328); assay: BSK_BE3C_uPA: BioMAP Diversity Plus: BE3C Assay for urokinase plasminogen activator (uPA) Biomarker Activity (AID 2283038); settings: primary human bronchial epithelial cells; actives raise or lower the signal;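 further: uPA protein level quantified by ELISA in cell cultures; uPA read one day after compound addition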
Outline: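 Bronchial epithelial cells (human, primary); chemical 24 h; uPA by ELISA; bidirectional fit vs DMSO. SRB (0.1%, after 10% TCA fixation, 560 nm) in parallel cultures for cytotoxicity.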

[18] = read-out: Urokinase-type plasminogen activator receptor (uPAR), PLAUR (gene 5329); assay: BSK_BE3C_uPAR: BioMAP Diversity Plus: BE3C Assay for Urokinase-type plasminogen activator receptor (uPAR) Biomarker Activity (AID 2283039); settings: primary human bronchial epithelial cells; actives raise or lower the signal;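 further: cells exposed to compound for one day before measurement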
Outline: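 Steps: dose human primary bronchial epithelial cells, incubate 24 h, measure uPAR by ELISA, then fit gain- or loss-of-signal response bidirectionally relative to DMSO.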

[19] = read-out: Interleukin-6 (IL6), IL6 (gene 3569); assay: BSK_CASM3C_IL6: BioMAP Diversity Plus: CASM3C Assay for Interleukin-6 (IL6) Biomarker Activity for (AID 2283040); settings: primary human coronary artery smooth muscle cells; actives raise or lower the signal
[20] = read-out: Tissue plasminogen activator (tPA), PLAT (gene 5327); assay: BSK_BE3C_tPA: BioMAP Diversity Plus: BE3C Assay for Tissue plasminogen activator (tPA) Biomarker Activity (AID 2283041); settings: primary human bronchial epithelial cells; actives raise or lower the signal;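 further: tPA level quantified by ELISA one day after compound addition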
Outline: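 Gain- or loss-of-signal in tPA, measured by ELISA, derived by bidirectional fitting against DMSO. Cells: human primary bronchial epithelial; read at 24 h after chemical dosing.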

Measured: AC50

Chain of human Vitamin D Receptor (VDR), VDR (gene 7421) (P11473 whole entry, looked up, the tested form may be a part): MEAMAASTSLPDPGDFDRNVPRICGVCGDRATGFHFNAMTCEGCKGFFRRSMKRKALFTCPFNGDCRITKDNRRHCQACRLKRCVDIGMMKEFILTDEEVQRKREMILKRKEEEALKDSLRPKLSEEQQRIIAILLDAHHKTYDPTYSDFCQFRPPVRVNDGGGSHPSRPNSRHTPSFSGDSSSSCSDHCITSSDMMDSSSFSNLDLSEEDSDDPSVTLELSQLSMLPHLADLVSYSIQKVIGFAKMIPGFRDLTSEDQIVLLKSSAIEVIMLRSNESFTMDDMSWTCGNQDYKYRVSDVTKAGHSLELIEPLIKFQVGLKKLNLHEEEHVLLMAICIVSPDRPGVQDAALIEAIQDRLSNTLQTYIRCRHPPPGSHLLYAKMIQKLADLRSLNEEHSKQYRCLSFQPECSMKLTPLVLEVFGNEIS

Cc1cccc(C)c1O
inactive: [1] | [2] | [3] | [4] | [5] | [6] | [7] | [8] | [9] | [10] | [11] | [12] | [13] | [14] | [15] | [16] | [17] | [18] | [19] | [20]

CCCCCCCC=O
inactive: [1] | [2] | [3] | [4] | [5] | [6] | [7] | [8] | [9] | [10] | [11] | [12] | [13] | [14] | [15] | [16] | [17] | [18] | [19] | [20]

COCCOCCOC
inactive: [2] | [3] | [4] | [5] | [6] | [7] | [8] | [9] | [10] | [11] | [12] | [13] | [14] | [15] | [16] | [17] | [18] | [19] | [20]

CC(=O)Oc1ccccc1C(=O)O
active: [9] 412 nM
inactive: [2] | [3] | [4] | [5] | [6] | [7] | [8] | [10] | [11] | [12] | [13] | [14] | [15] | [16] | [17] | [18] | [19] | [20]

Cc1ccc(Cl)cc1
inactive: [1] | [2] | [3] | [4] | [5] | [6] | [7] | [8] | [9] | [10] | [11] | [12] | [13] | [14] | [15] | [16] | [17] | [18] | [19] | [20]

CCCCOC(=O)CCCCCCCCC(=O)OCCCC
inactive: [2] | [3] | [4] | [5] | [6] | [7] | [8] | [9] | [10] | [11] | [12] | [13] | [14] | [15] | [16] | [17] | [18] | [19] | [20]

CC(=O)OCCOCCOCCOC(C)=O
inactive: [2] | [3] | [4] | [5] | [6] | [7] | [8] | [9] | [10] | [11] | [12] | [13] | [14] | [15] | [16] | [17] | [18] | [19] | [20]

C=CCOC(=O)c1ccccc1C(=O)OCC=C
inactive: [2] | [3] | [4] | [5] | [6] | [7] | [8] | [9] | [10] | [11] | [12] | [13] | [14] | [15] | [16] | [17] | [18] | [19] | [20]
